Source: PubChem BioAssay AID488969 (Vanderbilt High Throughput Screening Facility, 2010)
Over roughly 110,000 compounds, “z-score” has its median near -0.1; the highest 2% begin near 2. The sample holds the highest values, similar compounds and a random draw of the others, so the mix is not that of the screen. Activity calls are given as the source filed them.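 How the source made its calls: active means z-score in the third read window above 3 or below -3; inactive means the rest.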

Molecular target: Metabotropic glutamate receptor 8 (Rattus norvegicus) (UniProt P70579)
Assay: rat mGluR8 modulators via GIRK flux, primary screen, cell-based, thallium flux, HTS (AID 488969)
Details: HEK293 rat mGluR8, GIRK (G protein-gated inwardly rectifying potassium channel) thallium flux, FluoZin2; at 10 µM; stronger effect = higher value; submaximal glutamate (EC20) added with thallium

Metabotropic glutamate receptor 8 (Rattus norvegicus), sequence (P70579 whole entry, looked up): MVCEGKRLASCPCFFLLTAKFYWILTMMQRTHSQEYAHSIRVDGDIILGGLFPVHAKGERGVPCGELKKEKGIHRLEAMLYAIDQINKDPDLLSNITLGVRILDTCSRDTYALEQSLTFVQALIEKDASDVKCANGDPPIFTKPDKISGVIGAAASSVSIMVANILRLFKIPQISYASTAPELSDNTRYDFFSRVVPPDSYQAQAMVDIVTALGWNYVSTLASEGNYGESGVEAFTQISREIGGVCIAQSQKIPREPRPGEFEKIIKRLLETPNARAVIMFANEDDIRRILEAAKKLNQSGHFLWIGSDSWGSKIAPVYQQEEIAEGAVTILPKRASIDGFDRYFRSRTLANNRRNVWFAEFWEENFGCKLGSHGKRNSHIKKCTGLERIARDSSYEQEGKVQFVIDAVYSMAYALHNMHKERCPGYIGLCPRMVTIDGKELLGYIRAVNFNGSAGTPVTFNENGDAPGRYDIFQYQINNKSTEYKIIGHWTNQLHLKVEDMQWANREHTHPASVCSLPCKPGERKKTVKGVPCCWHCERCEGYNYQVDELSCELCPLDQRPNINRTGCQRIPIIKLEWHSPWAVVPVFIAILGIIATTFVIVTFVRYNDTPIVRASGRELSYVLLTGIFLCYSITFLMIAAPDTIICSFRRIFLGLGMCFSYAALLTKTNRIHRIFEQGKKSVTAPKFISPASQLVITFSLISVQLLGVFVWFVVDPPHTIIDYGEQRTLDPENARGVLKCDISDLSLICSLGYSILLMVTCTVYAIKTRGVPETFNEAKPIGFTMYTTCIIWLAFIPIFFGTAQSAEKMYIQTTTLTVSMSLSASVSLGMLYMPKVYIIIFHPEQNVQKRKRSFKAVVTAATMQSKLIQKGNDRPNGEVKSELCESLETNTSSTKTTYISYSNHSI

Structure (SMILES)	z-score
COc1cc2nc(CN3C(=O)c4ccccc4C3=O)oc(=O)c2cc1OC	-0.733
CCOc1ccc(C(=O)CN2CCN(S(=O)(=O)c3ccc(Br)cc3)CC2)cc1	4.08 (active)
COC(=O)c1cc(O)c(OCc2ccccc2)c(O)c1	-0.276
CCOc1ccc(NC(=O)C23CC4CC(C2)CC(c2ccccc2)(C4)C3)cc1	-0.381
O=C(CNS(=O)(=O)c1ccccc1)N1CCN(c2ccccc2)CC1	-0.0656
OC(COCCC12CC3CC(CC(C3)C1)C2)CN1CCCCC1 (stereo unspecified)	-0.152
CCCCN1C(=O)c2ccccc2C1C(=O)NC1CCCC1 (stereo unspecified)	3.2 (active)
CC(=O)Oc1ccc(N(C(C)=O)S(=O)(=O)c2cccs2)c2ccccc12	4.9 (active)
CCCc1cc(=O)[nH]c(SCC(=O)N(Cc2ccccc2)C(C)C)n1	-0.715
COc1c(F)c(F)c(C(=O)Nc2ccc3oc(-c4ccncc4)nc3c2)c(F)c1F	-0.29
O=C(NC1CCCc2ccccc21)C1CCN(S(=O)(=O)c2ccccc2F)CC1 (stereo unspecified)	-0.424
O=C(Nc1ccc(S(=O)(=O)NCc2ccccc2)cc1)c1ccc(Br)o1	0.32
CN1C(=O)CSC1=NCC12CC3CC(CC(C3)C1)C2	-0.123
O=C(CSc1nccc2ccccc12)N1CCN(c2ccccn2)CC1	-1.6
S=C1CCSc2ccc(Cl)cc2N1	9.14 (active)
CCC1CCCCN1S(=O)(=O)c1ccc(C(=O)Nc2nnc(-c3cccs3)o2)cc1 (stereo unspecified)	0.233
O=C(Nc1nc2ccc(F)cc2s1)C1CCCO1 (stereo unspecified)	0.535
COc1ccc(S(=O)(=O)N2CCC(c3cc(-c4cccc5ccccc45)n[nH]3)CC2)cc1	2.15
COc1ccc(-c2nnc(NC(=O)c3ccc(F)cc3)o2)cc1	5.46 (active)
Cc1cc(C)nc(SCc2nnc(SCC(=O)NCc3ccco3)n2-c2ccccc2)n1	-0.73
CC(=O)Nc1ccc(NC(=O)C(F)(F)F)cc1	0.364
O=C(CSc1n[nH]c(-c2cccnc2)n1)Nc1ccccc1	-0.272

Structure (SMILES)	z-score
COc1cccc(C(=O)NC(C)c2ccc(Br)cc2)c1 (stereo unspecified)	-0.143
CCCCn1c(CN(Cc2ccccc2)Cc2ccccc2)nc2c1c(=O)n(C)c(=O)n2C	3.38 (active)
Cc1cc(C)nc(SCC(=O)NCc2ccco2)n1	0.232
COc1cccc(C(=O)Cn2c(=O)n(CC3CCCO3)c(=O)c3ccccc32)c1 (stereo unspecified)	-0.719
C/C(=N\NC(=S)NCc1ccccc1)c1ccc(Cl)cc1	0.101
CCOC(=O)c1cccc(NS(=O)(=O)c2c(C)[nH]c(=O)[nH]c2=O)c1	-0.0134
COc1ccc(CCNC(=O)c2nc3ncccn3n2)cc1OC	0.169
Cc1ccc(OCc2nc(-c3ccc(-n4cccc4)cc3)no2)cc1C	-0.0508
O=C(COc1ccccc1)Nc1cccc2c1CCCC2	-0.151
Cc1cc(C(=O)COC(=O)Cc2n[nH]c(=O)c3ccccc23)c(C)n1-c1cccc(C(F)(F)F)c1	-1.01
O=C(Nc1ccc(Cl)cc1)Nc1cccnc1	0.471
Clc1ccc2c(c1)C(N1CCNCC1)Cc1ccccc1S2 (stereo unspecified)	3.92 (active)
C=CCn1c(SCCOC)nc2c1c(=O)[nH]c(=O)n2C	-0.444
Cn1c(=O)c2[nH]c(-c3cccnc3)nc2n(C)c1=O	0.366
NS(=O)(=O)c1ccc(CCNC(=S)Nc2ccccc2)cc1	-0.217
CCOC(=O)c1c(-c2ccccc2)oc2ccc(O)c(CN(C)C)c12	-0.204
CCOC(=O)c1c(NC(=O)CSc2nnc(CNc3ccc(Cl)cc3)o2)sc(C)c1C	-0.783
COc1ccc(/C=C2\NC(=S)N(CC3CCCO3)C2=O)c(OC)c1 (stereo unspecified)	0.39
Oc1ccc(Cl)cc1CNc1ccc(Br)cn1	0.33
CCCSc1nnc(-c2cnn(-c3ccccc3)c2-n2cccc2)n1C	-0.0552
OCCN(Cc1ccccc1)Cc1ccc(C(F)(F)F)cc1	-0.0102
CC(=O)Oc1ccc(N(C(C)=O)S(=O)(=O)c2cccs2)cc1	-0.202

Structure (SMILES)	z-score
N#C/C(=C\c1ccc(OC(=O)c2ccccn2)cc1)C(N)=O	-0.197
O=C(CCc1ccccc1)Nc1cc(Cl)ccc1O	-0.624
O=C(CCc1ccc(S(=O)(=O)N2CCOCC2)cc1)NN=C1CCCCCCC1	-0.592
COc1ccc(Cn2c(-c3ccco3)nc3oc4cc(OC)ccc4c(=O)c3c2=O)cc1	2.22
OC(CCN1CCOCC1)(c1ccc(Cl)cc1)C1CCCCC1 (stereo unspecified)	-0.807
Nc1[nH]n2c(=O)c3c(nc2c1N=Nc1ccc(Cl)cc1)CCCC3	-1.09
CCCC(=O)Nc1cc(-c2nnc(OC)c3ccccc23)ccc1N1CCOCC1	-0.445
Cc1nnc(SCC(=O)N2CCCc3ccccc32)[nH]c1=O	-0.411
CCOC(=O)c1c(C)[nH]c(C(=O)COC(=O)c2ccccc2NC(=O)c2ccco2)c1C	-0.00749
COC(=O)c1ccc(C(=O)NC(=S)Nc2nc3c(s2)CCCC3)cc1	9.51 (active)
Fc1cccc2sc(Nc3nnc(-c4ccco4)o3)nc12	16 (active)
CC(C)[C@H](NC(=O)NCCc1ccc(Cl)cc1)C(=O)O	0.54
COC(=O)n1c(=S)oc2cc(Cl)ccc21	2.15
Cc1cc(NC(=O)c2ccc(S(=O)(=O)N3CCCC3)cc2)nc2c1c(=O)oc1ccccc12	0.442
O=C(c1ccc(Cl)c([N+](=O)[O-])c1)N1CCN(c2ccccn2)CC1	-0.0404
O=c1c2cc(Br)ccc2nc(-c2cccc(C(F)(F)F)c2)n1O	10.5 (active)
COc1ccc(-c2csc(-c3cc4ccccc4oc3=N)n2)cc1	-0.00953
N#Cc1c2n(c(=O)[nH]c1=O)CCCCC2	-0.0381
CCCCn1c(SCC(=O)NC(C)CC)nc2ccc(N3CCOCC3)cc2c1=O (stereo unspecified)	0.126
c1ccc(-n2cccc2CNC2CCCCC2)cc1	2.02
CCOc1ccc(Cc2c(Cl)nc(SC)nc2N(C)C)cc1	-0.458
S=C(NCCc1ccccc1)N1CCN(Cc2ccccc2)CC1	-0.499
